# Data from PubChem BioAssay (NCI).
# This is part of a sample that, as a whole, favours compounds with a hit. Of some 83,000 tested, about 20% had one in any assay.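 Plates (96-well) were seeded with cells, treated with compound at one concentration, and incubated for 48 hours before percent growth was determined.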 A number with no mark means an inactive call. Calls of active or inactive are those of the source. How the source made its calls: active means growth percent below 10; inactive means the rest.
# Tests used:
# Assay in all cases: NCI-60 one-dose screen, 48 h (100 = growth as untreated, 0 = no growth, -100 = all killed)
# [1] = test system: HOP-92 NSCLC; settings: 10 µM unless noted
# [2] = test system: COLO 205 colon; settings: 10 µM
# [3] = test system: MALME-3M melanoma; settings: 10 µM unless noted
# [4] = test system: SNB-75 CNS; settings: 10 µM unless noted
# [5] = test system: SNB-19 CNS; settings: 10 µM unless noted
# [6] = test system: U251 CNS; settings: 10 µM unless noted
# [7] = test system: SK-MEL-5 melanoma; settings: 10 µM unless noted
# [8] = test system: SK-MEL-2 melanoma; settings: 10 µM unless noted
# [9] = test system: EKVX NSCLC; settings: 10 µM unless noted
# [10] = test system: TK-10 renal; settings: 10 µM unless noted
# [11] = test system: ACHN renal; settings: 10 µM unless noted
# [12] = test system: CCRF-CEM leukemia; settings: 10 µM unless noted
# [13] = test system: SR leukemia; settings: 10 µM
# [14] = test system: RPMI-8226 leukemia; settings: 10 µM unless noted
# [15] = test system: T-47D breast; settings: 10 µM unless noted
# [16] = test system: MDA-MB-435 melanoma; settings: 10 µM unless noted
# [17] = test system: IGROV1 ovarian; settings: 10 µM
# [18] = test system: NCI-H522 lung; settings: 10 µM unless noted
# [19] = test system: HCT-116 colon; settings: 10 µM unless noted
Compound,growth [1],growth [2],growth [3],growth [4],growth [5],growth [6],growth [7],growth [8] [%],growth [9],growth [10],growth [11],growth [12],growth [13],growth [14],growth [15] [%],growth [16],growth [17],growth [18],growth [19]
CCOCC1(CCc2ccccc2)C(=O)NC(=S)NC1=O,101%,109%,138%,100%,105%,101%,111%,103,116%,115%,108%,100%,92.7%,104%,99.3,108%,,,
O=C1C=CC(=O)C2C1C1(Cl)C(Cl)=C(Cl)C2(Cl)C1(Cl)Cl (stereo not drawn),15.7%,74.7%,49.2%,40.3%,,60.8%,47.5%,37,41.3%,71.5%,50.8%,60.4%,36.5%,67.9%,28,3.15% (active),56.4%,,
CCN(CC)CCOc1c(C(C)C)cccc1C(C)C,106%,,107%,84.8%,106%,98.6%,101%,96.9,96.5%,110%,97.4%,102%,-1.29% (active),103%,85.1,,101%,93.3%,95.2%
c1ccc(CCN2CCCCC2Cc2ccccc2)cc1 (stereo not drawn),100%,,97.7%,107%,111%,98.5%,94.8%,87.7,93.4%,96.6%,,105%,88.5%,107%,,118%,92.5%,83.5%,78.1%
O=[N+]([O-])c1ccc(/C=C/C=C/c2ccc(S(=O)(=O)F)cc2)c(Cl)c1,86.1%,,102%,71.7%,94.3%,96.2%,97.9%,84,,,102%,,77.9%,93.4%,86.2,92.9%,104%,83.8%,106%
COc1cc(C2(C#N)CCN(C)CC2)cc(OC)c1OC,100%,107%,113%,84.9%,102%,101%,107%,109,112%,108%,98.5%,116%,91.2%,106%,98.1,103%,109%,,91.8%
Nc1ccc([N+](=O)[O-])c2c1Oc1ccccc1O2,84.4%,99.3%,121%,82.8%,80.8%,,,102,91.9%,94.4%,108%,91.2%,,105%,72.7,106%,,,99.7%
N#C[Se]CCN1C(=O)C2C(C1=O)[C@H]1C=C[C@@H]2S1 (stereo partly drawn),-46.3% (active),68.3%,-40.5% (active),,-19.1% (active),-56.9% (active),-52.8% (active),23.4,-51.6% (active),-65.3% (active),-2.15% (active),8.31% (active),6.77% (active),-10.4% (active),70.7,,,,-35.4% (active)
O=C(c1cccs1)C1NO[N+]([O-])=C1c1cccs1 (stereo not drawn),-35.9% (active),6.64% (active),-55.3% (active),-11.5% (active),103%,64%,112%,,102%,-46.8% (active),22.8%,-40.3% (active),22.4%,14.1%,26.3,72.9%,7.37% (active),-92.1% (active),25.6%
C/C(=C\c1cc(C(F)(F)F)n(-c2ccc(N)cc2)n1)[C@@H]1C[C@@H]2O[C@]2(C)CCC[C@H](C)[C@H](O)[C@@H](C)C(=O)C(C)(C)[C@@H](O)CC(=O)O1,37.9%,-45% (active),58.1%,-16.2% (active),21.1%,3.19% (active),,,31.8%,,31.9%,,-16.4% (active),3.83% (active),12.8,-22.6% (active),31.1%,,
